Screens (PubChem BioAssay)
IDE inh: inhibitors of human insulin-degrading enzyme in cells; P14735; HEK cells, FAbetaB cleavage, fluorescence polarization; inhibition, % at 5.59 µM; 0.41% of 320,000 active; AID 434962;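 active = percent inhibition above the average of all tested compounds plus 3 SD, set per screening campaign, cut at about 16% in these data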;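 note: IDE supplied by intact live HEK cells; FP after avidin binding of uncleaved biotin substrate so inhibition keeps polarization high; 0% = DMSO wells and 100% = 60 µM reference IDE inhibitor Ii1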
Target sequence (P14735 whole entry, looked up): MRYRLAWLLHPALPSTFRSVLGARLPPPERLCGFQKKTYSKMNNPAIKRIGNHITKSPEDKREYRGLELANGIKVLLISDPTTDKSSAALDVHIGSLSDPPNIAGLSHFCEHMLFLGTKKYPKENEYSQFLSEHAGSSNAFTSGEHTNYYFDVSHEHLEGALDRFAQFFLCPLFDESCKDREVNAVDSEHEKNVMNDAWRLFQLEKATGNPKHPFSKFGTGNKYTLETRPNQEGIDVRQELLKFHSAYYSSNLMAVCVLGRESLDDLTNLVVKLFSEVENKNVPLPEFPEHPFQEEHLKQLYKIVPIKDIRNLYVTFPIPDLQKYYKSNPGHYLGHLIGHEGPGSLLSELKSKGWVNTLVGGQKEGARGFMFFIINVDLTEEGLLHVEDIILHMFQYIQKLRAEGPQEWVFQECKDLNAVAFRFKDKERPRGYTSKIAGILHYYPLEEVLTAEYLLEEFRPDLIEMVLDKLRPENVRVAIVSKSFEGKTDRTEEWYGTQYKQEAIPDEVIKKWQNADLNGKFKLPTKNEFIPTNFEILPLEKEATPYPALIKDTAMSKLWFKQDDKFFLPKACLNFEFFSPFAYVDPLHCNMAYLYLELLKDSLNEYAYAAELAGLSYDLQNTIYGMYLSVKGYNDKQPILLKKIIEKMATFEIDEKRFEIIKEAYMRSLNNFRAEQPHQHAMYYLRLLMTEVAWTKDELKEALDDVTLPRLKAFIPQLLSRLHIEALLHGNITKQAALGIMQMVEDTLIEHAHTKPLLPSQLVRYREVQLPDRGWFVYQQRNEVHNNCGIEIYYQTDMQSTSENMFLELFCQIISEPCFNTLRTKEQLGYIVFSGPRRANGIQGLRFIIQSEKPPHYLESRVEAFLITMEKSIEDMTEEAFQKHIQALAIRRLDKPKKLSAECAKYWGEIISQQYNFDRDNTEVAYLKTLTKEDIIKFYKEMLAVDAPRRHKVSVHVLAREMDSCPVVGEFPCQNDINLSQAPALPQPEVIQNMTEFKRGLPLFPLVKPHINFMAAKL
ALR H2O2 inh: inhibitors of human sulfhydryl oxidase ALR; P55789; purified ALR, DTT oxidation, H2O2 HRP-luminol luminescence; 3.8% of 290,000 active; inhibition, % (concentration not given with the values);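 active = mean replicate inhibition above about 79%, with every replicate also reaching it, limit read from the data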
M18AAP inhibitor: blocks P. falciparum M18 aspartyl aminopeptidase; AID 1822; recombinant PfM18AAP, H-Glu-NHMec fluorogenic cleavage; 1.2% of 290,000 active; inhibition, % at 7.35 µM;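 active = inhibition above the campaign mean inhibition over all tested compounds plus 3 SD, cut at about 28% in these data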;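 note: 0% = plate median of test compound wells and 100% = 2 mM ZnCl2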
PolyA inh: blocks polyadenylation in yeast reporter cells; S. cerevisiae SKY197-pL101 polyadenylation reporter, beta-gal luminescence; efflux-impaired pdr1/pdr3 knockout yeast; score 100 = 6 SD above DMSO; activity score, % at 12 µM; 0.02% of 300,000 active; AID 1875;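 active = lowest replicate activity score at least 50, where 100 means six control SD above control mean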;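 note: yeast exposed to compound for 9 h at 30 °C; higher score means more reporter readthrough which indicates perturbed polyadenylation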
CaV13 FRET inh: Primary screen for inhibitors of IQ motif and Ca2+-dependent inactivation inhibitor domain binding in CACNA1D, Förster resonance energy transfer in living cells, … | 0.098% of 340,000 active | HEK cells, CFP/YFP FRET ICDI-IQ, plate reader, 10 min; percent FRET-ratio fall versus neutral wells | AID 743397 | inhibition, % at 12.3 µM;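 active = mean replicate inhibition of at least 30% and at least 1% of replicates passing that level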;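 note: 0% = median of the neutral control wells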
IDE cell activ: boosts human insulin-degrading enzyme activity in HEK cells; P14735; FAbeta-B cleavage, fluorescence polarization; 0% vehicle, 100% cell-free pure enzyme wells; activation, % at 5.96 µM; 0.073% of 340,000 active;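 active = activation above the mean of all tested compounds plus 3 SD, set per screening campaign, cut at about 17% in these data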
The depositor's hits bear a star; ? = inconclusive; / = no result given; + = active, no number. An excerpt weighted towards active compounds, which were near 4.1% of everything screened.

SMILES | IDE inh | ALR H2O2 inh | M18AAP inhibitor | PolyA inh | CaV13 FRET inh | IDE cell activ
COc1ccc(S(=O)(=O)Nc2nnc(Cc3ccc(OC)c(OC)c3)s2)cc1 | 6 | 98* | -4 | 2 | -2 | 5
CCCCCn1cnnc1SCC(=O)c1ccc2c(c1)OCO2 | -2 | 26 | / | / | -6 | 5
O=C(NNc1ccccn1)C(=O)NNS(=O)(=O)c1ccc(F)cc1 | -1 | 99* | 21 | 5 | -5 | 4
N#CCC(=O)Nc1ccc(C(=O)Nc2cccnc2)cc1 | 1 | 100* | -10 | 10 | -3 | 7
COc1ccc(NC(=O)CSc2nc3cccnc3n2C)cc1 | 6 | 99* | 4 | 8 | -5 | 2
CSc1nc(C(=O)N2CCCC(Nc3ccc(C)c(C)c3)C2)cs1 (stereo unspecified) | -3 | 98* | 1 | -18 | -5 | 0
CNS(=O)(=O)c1ccc(NC(=O)c2cncc(Br)c2)cc1 | 3 | -3 | 4 | -6 | 5 | 8
Cc1nn2c(=O)cc(COC(=O)c3ccc(S(=O)(=O)N4CCCCC4)cc3)nc2s1 | -3 | -20 | 0 | 8 | / | 4
COc1ccc(OCC(=O)Nc2cccc(C(=O)Nc3ccccc3C(=O)O)c2)cc1 | 4 | 48 | -2 | -13 | -5 | 3
CN(C)c1ccc(CNc2ccc3c(c2)ncn3C(C)(C)C)cc1 | 2 | 93* | 11 | 10 | -4 | 3
CCC(Oc1ccccc1)C(=O)Nc1cc(Cl)ccc1-n1cncn1 (stereo unspecified) | 4 | / | / | -7 | -16 | 3
c1ccc(-c2ncc(CSc3nncn3-c3ccccc3)s2)cc1 | 5 | / | 0 | -17 | / | 2
Cc1csc(=O)n1CCC(=O)OCC(=O)N(C)c1c(N)n(Cc2ccccc2)c(=O)[nH]c1=O | / | / | / | / | -13 | /
Brc1ccc(-n2cccc2/C=N/n2cnnc2)cc1 | -4 | -1 | 31* | -4 | / | 2
CC1(C(=O)NS(=O)(=O)C2CC2)CCCN(C(=O)c2cccc(OC(F)(F)F)c2)C1 (stereo unspecified) | / | / | / | / | -6 | /
CC(C)(C)NC(=O)CSc1nc2ccc(Nc3nc(N4CCOCC4)nc(N4CCOCC4)n3)cc2s1 | 10 | 99* | -2 | -10 | -8 | 4
C#CC(CC)(CC)NC(=O)c1cc(S(=O)(=O)N2CCCCC2)ccc1N1CCOCC1 | / | / | / | / | -5 | -6
CCO[C@@H]1OC(C(=O)N2CCOCC2)=C[C@H](C(C)(C)C)[C@H]1CCCO | -5 | -7 | / | -14 | -5 | 0
O=C(NCc1n[nH]c(=S)n1-c1ccc(Br)cc1)c1ccc(S(=O)(=O)N2CCOCC2)cc1 | 5 | 25 | 28* | 12 | -2 | -1
COc1nc(Oc2ccc(/C=N/O)cc2)nc(N(C)C)n1 | -1 | 99* | -7 | -2 | -8 | 1
CC(=O)c1ccc(N2CCN(C(=O)c3ccc(NC4=NC5CS(=O)(=O)CC5S4)cc3)CC2)cc1 (stereo unspecified) | 1 | 38 | -2 | -5 | -5 | -4
CN1CCN(/N=C/c2nc(-c3ccccc3Cl)n3ccccc23)CC1 | 2 | 98* | 3 | 13 | -15 | -4
NC(Cc1ccc(C(F)(F)F)cc1)c1csc(Nc2cc(NCc3ccco3)ncn2)n1 (stereo unspecified) | / | / | / | / | -10 | /
CN(C)[C@@H]1C(=O)C(C(=O)NCN2CCCC2)=C(O)[C@@]2(O)C(=O)C3=C(O)c4c(O)cccc4[C@@](C)(O)C3CC12 (stereo partly specified) | / | / | 28* | / | / | /
Oc1cccc(NC(=S)N=Nc2c(O)[nH]c3ccccc23)c1 | 1 | 99* | 23 | 0 | -2 | -2
SMILES | IDE inh | ALR H2O2 inh | M18AAP inhibitor | PolyA inh | CaV13 FRET inh | IDE cell activ
O=C(NCc1n[nH]c(=S)n1-c1ccc(Br)cc1)c1ccc(S(=O)(=O)N2CCCCC2)cc1 | 2 | 39 | 9 | 8 | -3 | 1
CCOc1ccc2nc(NCCNC(=S)NCCCN(C)C)c(C#N)cc2c1 | -1 | -13 | 2 | 19 | + | 6
O=C(Nc1ccccc1N1CCCCC1)c1cnccn1 | -3 | 97* | 2 | -18 | -7 | -4
O=C(NNc1c2ccccc2nc2ccccc12)c1ccccc1O | -3 | 99* | -5 | -2 | -3 | 0
Cc1ccc(NC(=O)c2ccc(=O)[nH]n2)cc1S(=O)(=O)Nc1ccc(SC(F)F)cc1 | -2 | 99* | / | / | -6 | 2
CCn1c(=O)cc(SCC(=O)NCc2ccccn2)c2ccccc21 | 1 | 98* | 3 | 6 | -9 | -5
Cc1cc(-c2nnc(SCC(=O)Nc3nc(-c4ccc(Cl)cc4)cs3)o2)no1 | -3 | 99* | 9 | -20 | -5 | 4
COC(CN(C)S(=O)(=O)c1cc2c3c(c1)CCN3C(=O)CC2)OC | 1 | -8 | 2 | 9 | -17 | -3
CCc1nnc(N/N=C/c2c(C)[nH]c3ccccc23)n1N | 2 | 99* | 54* | -5 | -17 | -2
O=c1cc(CO)[nH]nc1CO | / | / | / | / | -5 | /
CC(C)CN1CC(=O)N2C(c3ccccc3)c3[nH]c4ccccc4c3C[C@H]2C1=O (stereo partly specified) | 2 | -13 | -2 | 1 | -18 | -7
Cc1ccc(NC(=O)CSc2ncn[nH]2)c([N+](=O)[O-])c1 | -7 | / | / | / | -5 | 5
CN=c1scc(C)n1/N=C/c1ccc2c(c1)OCO2 | -3 | 98* | 10 | -2 | / | 1
Cc1c(C(=O)O)cccc1-c1ccc(/C=N/Nc2ccc(Br)cc2)o1 | -1 | 100* | -18 | -17 | -5 | 1
COc1ccc(C(c2oc(CO)cc(=O)c2O)c2oc(CO)cc(=O)c2O)cc1 | 6 | 27 | 0 | -12 | -19 | 2
O=C(O)CSc1c2ccccc2cc2ccccc12 | 3 | 99* | 13 | -17 | -2 | 3
Clc1ccc(-c2nc(CSc3ccccn3)cs2)cc1 | / | / | / | / | -14 | /
O=C(N/N=C/c1c(F)cccc1Cl)C1CC1 | -4 | -4 | -5 | -2 | -3 | 1
CCOC(=O)C1=C(C)N=c2s/c(=C\c3ccc(OCC(=O)O)cc3)c(=O)n2C1c1ccccc1 (stereo unspecified) | 1 | 98* | 7 | -3 | -5 | 4
COc1ccc(NC(=O)COC(=O)c2c3c(nc4ccccc24)CCCC3)cc1Cl | 5 | -19 | -8 | -34 | 2 | -5
Cc1onc(C(=O)N2CCN(c3ccccc3)CC2)c1[N+](=O)[O-] | 1 | 95* | -3 | -1 | -2 | 0
O=C(NNC(=S)NC(=O)c1ccccc1[N+](=O)[O-])c1ccccc1[N+](=O)[O-] | -1 | -2 | 9 | -21 | -7 | 2
O=C1c2ccccc2C(=O)N1CCC1(O)C(c2ccccc2)=Nc2ccccc21 (stereo unspecified) | / | / | / | / | -8 | 2
CC(=O)c1cc(NC(=O)c2cccc(C(F)(F)F)c2)c(=O)oc1C | -4 | ? | -1 | 22 | 14 | /
